Compound activity from PubChem.
NPR1 antag: Natriuretic polypeptide receptor (hNpr1) antagonism - Primary qHTS. HEK293 hNpr1 GloSensor cGMP, ANP-stimulated luminescence. AID 1347048, 2019. 76,000 compounds, 1.6% hits. Potency, µM (highest dose often 46.3 µM), inactives show at the highest dose activity change, negative = inhibition, usual class: inhibitors; calls by dose curve; further: nearly all actives have a fitted effect of over 60% in size
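HEK293 cells stably expressing human Npr1 and cGMP GloSensor pGS-40F, loaded 2 h with 2% GloSensor reagent, given compound 30 min at room temperature. Luminescence read before and 20 min after 0.1 nM hNppA.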
Luciferase inh: Firefly luciferase inhibition profiling of diverse chemical library using quantitative high-throughput screening. Luciferin 4-monooxygenase (Photinus pyralis), P08659. purified P. pyralis luciferase, luminescence, biochemical. Potency, µM (highest dose often 115 µM), actives largely listed as inhibitors. 76,000 compounds, 2.5% hits; further: nearly all actives have a fitted effect of over 65% in size
Target sequence (P08659 whole entry, looked up): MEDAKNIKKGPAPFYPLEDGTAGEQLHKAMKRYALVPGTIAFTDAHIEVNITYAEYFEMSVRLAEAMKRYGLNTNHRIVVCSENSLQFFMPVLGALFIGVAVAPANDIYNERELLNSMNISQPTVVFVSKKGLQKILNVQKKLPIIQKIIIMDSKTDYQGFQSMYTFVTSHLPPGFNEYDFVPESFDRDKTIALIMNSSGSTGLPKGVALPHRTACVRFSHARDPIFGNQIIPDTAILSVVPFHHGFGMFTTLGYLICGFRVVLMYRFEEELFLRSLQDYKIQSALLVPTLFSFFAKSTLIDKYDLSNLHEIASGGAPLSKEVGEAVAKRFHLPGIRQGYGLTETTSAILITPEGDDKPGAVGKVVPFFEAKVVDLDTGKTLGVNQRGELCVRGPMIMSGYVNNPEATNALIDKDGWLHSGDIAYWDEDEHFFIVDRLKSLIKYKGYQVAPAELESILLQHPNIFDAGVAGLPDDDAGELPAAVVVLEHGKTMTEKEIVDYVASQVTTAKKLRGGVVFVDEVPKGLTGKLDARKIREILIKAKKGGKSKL
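Inhibitors were tested against purified firefly luciferase in a biochemical, low-substrate format (both substrates at 10uM) and luminescence measured with a CCD imager.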
HEK293 tox: Cytotoxic Profiling in HEK 293 Cell Line of Diverse Libraries Using Quantitative High-Throughput Screening; HEK 293 viability, ATP luminescence (CellTiter-Glo), 48-72 h; Potency, µM (highest dose often 115 µM), for inactives: at the top dose activity change, negative = cytotoxicity, hits mostly inhibitors; 94,000 compounds, 6.6% hits; AID 1345083, 2018; further: nearly all actives have a fitted effect of over 60% in size
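Luminescence from cellular ATP, measured with CellTiter-Glo, indicates HEK 293 viability. Cells plated at 250 cells/well are treated with compound for 48 or 72 hr at 37 degree Celsius before reagent addition.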
3T3 cytotox: Cytotoxic Profiling in NIH 3T3 Cell Line of Diverse Libraries Using Quantitative High-Throughput Screening; NIH 3T3 viability, CellTiter-Glo ATP luminescence, 48-72 h; Potency, µM (top dose mostly 96.7 µM), inactives show top-dose activity change, negative = cytotoxicity, hits mostly inhibitors; 94,000 compounds, 4.3% hits; AID 1345082, 2018; further: nearly all actives have a fitted effect of over 55% in size
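NIH 3T3 cells at 400 cells/well received 23 nL of compound by pintool and were incubated 48 or 72 h at 37 °C. Viability was read as ATP-coupled CellTiter-Glo luminescence.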
GPT2 inh: Primary qHTS assay for inhibitors of Glutamate pyruvate transaminase 2 (GPT2); Potency, µM (highest dose often 57.7 µM), inactives show top-dose activity change, negative = inhibition, most hits filed as inhibitors; Recombinant GPT2, coupled pyruvate oxidase/HRP Amplex Red fluorescence; 100,000 compounds, 0.25% hits; Alanine aminotransferase 2 (Homo sapiens), Q8TD30; AID 1671188, 2021; further: nearly all actives have a fitted effect of over 60% in size
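Fluorescence of coupled pyruvate oxidase/HRP/Amplex Red system (50uM Amplex, 30 min, dark) reports pyruvate formed by GPT2. Enzyme reaction: 10ng/uL GPT2, 2mM L-alanine, 250uM a-KG, 30 min room temperature, pH 7.5; 50uM AOA control.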
The depositor's hits bear a star; i = inactive; ? = inconclusive; . = no result shown; ! = a repeat was not active; [ ] = dose if it differs, or a comment. Rows were chosen to be rich in hits. Some 10% of all compounds tested hit in one or more screens of this group. Unless noted, the call rests on the fitted dose curve; in most records, active means well fitted curve in the direction sought with a large enough effect; inconclusive means small, poorly fitted or top-dose-only effect, or another doubt; inactive means no such curve, though single readings can be large; an effect the other way counts as inactive or inconclusive. On the % scale 0 is the no-effect control and ±100 the full control effect; potency means the concentration at half of the fitted maximal effect.

SMILES | NPR1 antag | Luciferase inh | HEK293 tox | 3T3 cytotox | GPT2 inh
CCO[C@H]1CN(C(=O)CCS(=O)(=O)c2ccccc2)C[C@@H]1O | 2% | i | -22% | -9% | i[11.5 µM]
Cc1cccc(NC(=O)Cn2ccn3nc(-c4ccccc4)c(CO)c3c2=O)c1C | 0% | i | 89µM* | ? | 1%
CC(C)(C)NC(=O)C[C@@H]1CCNC[C@@H]1Cc1cc(-c2ccc(C(C)(C)C)cc2)on1 | -11%[70.6 µM] | i | 13µM* | 22µM* | -2%[88.5 µM]
COc1ccccc1CC(=O)N1CCN(c2cc(-c3ccccc3)[nH]n2)CC1 | -14% | i | 22µM* | ? | -6%
NC1CC(c2cc(N3CCN(c4ccc5nccn5n4)CC3)ncn2)C1 (centres undefined) | 0% | i | 1% | -12% | i
O=C(Nc1ccc(Cl)cc1)N1CCCC(C(=O)N2CCC(c3nc4ncccc4[nH]3)C2)C1 (centres undefined) | . | . | -27% | -20% | i
COc1ccccc1Nc1ccnc(N2CCC(NC(=O)c3ccccc3OC)CC2)n1 | . | . | ? | ? | i
C/C=C(\C)C(=O)OC[C@H]1O[C@@H](O[C@H]2[C@@H](O[C@H]3O[C@H](COC(=O)/C(C)=C/C)[C@@H](O)[C@H](O)[C@H]3O[C@@H]3O[C@H](COC(=O)/C(C)=C/C)[C@@H](O)[C@H](OC(=O)/C(C)=C/C)[C@H]3O)O[C@H](COC(=O)/C(C)=C/C)[C@@H](O)[C@@H]2O)[C@H](O)[C@@H](O)[C@@H]1O | . | . | . | . | 5%[17.1 µM]
Cc1ccc(-c2cc3c(=O)n(CCNC(=O)c4ccoc4)ccn3n2)c(C)c1 | -5% | ? | ? | ? | i
O=C(NCc1cccnc1)c1cc(-c2ccccc2F)cc2c1OCCN2Cc1cccnc1 | -22% | i | ? | ? | ?
O=C(c1ccccn1)N1CCC2(Cc3ccccc3NC2=O)C1 (centres undefined) | -2%[70.6 µM] | i | i | 4%[138 µM] | i
Cc1cccc(C)c1-c1nc(C(=O)NCc2cccnc2)n2ccccc12 | -9% | i | ? | ? | -15%
CC1(Cc2ccc3c(c2)OCO3)CCCN(CC(=O)NCc2ccco2)C1 (centres undefined) | ? | i | 45µM* | -25% | -5%
O=C(Cc1ccccc1)Nc1ccnn1C1CCN(Cc2cccc3nonc23)CC1 | -3% | i | 0% | -7% | -3%
C[S+](=O)([O-])CCn1ncc2cc(OCc3cccc(-c4cncnc4)c3)ccc21 | -19%[70.6 µM] | 35µM* | ? | ? | -8%[88.5 µM]
Cn1cc(CN2CCOC[C@H]2c2ncc(C(C)(C)C)[nH]2)c2ccccc21 | 2%[70.6 µM] | i | 63µM* | ? | ?
CC(C)(C)c1cc(C[C@H]2CNCC[C@H]2CC(=O)Nc2nccs2)no1 | 5%[70.6 µM] | i | 100µM* | ? | -4%[88.5 µM]
CN(Cc1cccnc1)Cc1nc(C2(O)CCN(Cc3ccccc3C(F)(F)F)CC2)cs1 | -21% | i | 45µM* | ? | i
CCCOC(=O)N1CCC(C(=O)Nc2cccc(-c3cccc(F)c3)c2)CC1 | ? | i | 45µM* | ? | -4%
CC(C)CCN1CCOc2cc(C(=O)Nc3ccccc3)ccc2C1 | -21%[70.6 µM] | i | ? | 11µM* | -33%[88.5 µM]
COc1ccc(-c2cnc([C@@H]3COCCN3Cc3cccc(C#N)c3)[nH]2)cc1 | -1%[70.6 µM] | i | ? | -18%[138 µM] | -11%[88.5 µM]
FC(F)(F)c1ccc2c(c1)nc1n2[C@@H](CNCc2c[nH]c3ccccc23)COC1 | -17%[70.6 µM] | i | 89µM* | ? | -17%[88.5 µM]
O=C(Cc1c[nH]c2ncc(-c3cccnc3)cc12)NCCc1ccccn1 | -1%[70.6 µM] | i | -4%[172 µM] | 100µM* | -23%[88.5 µM]
CC(C)c1nc2c(c(-c3ccc(Cl)cc3)n1)CCN(Cc1ccc(C#N)cc1)CC2 | . | . | 40µM* | ? | -9%
Cc1nn(C)c(C)c1S(=O)(=O)N1CCC2(CC1)c1[nH]c3ccccc3c1CCN2C | 3% | i | 89µM* | -18% | 2%
SMILES | NPR1 antag | Luciferase inh | HEK293 tox | 3T3 cytotox | GPT2 inh
Nc1nc(C2CC(N)C2)cc(N2CCCN(Cc3cccs3)CC2)n1 (centres undefined) | 5% | i | 45µM* | ? | ?
O=C(c1ccccc1)N1CCc2nc(-c3ccc(Cl)cc3)nc(-c3ccccc3)c2C1 | 5% | i | 22µM* | ? | i
Cc1cc(C)cc(-c2ccc(CN3CCCC(NC(=O)c4ccccn4)C3)cc2)c1 (centres undefined) | . | . | ? | 14µM* | -10%
c1ccc(-c2cc3c(cn2)NCCN(Cc2ccccn2)C3)cc1 | 1%[70.6 µM] | i | ? | -19%[138 µM] | 2%[88.5 µM]
CN1CCN(Cc2nnc(C(=O)N3CCC[C@@H]3c3ccc(Br)cc3)n2Cc2ccccc2)CC1 | -14% | i | ? | ? | -27%
COc1ccc(CN2CCC(N3CC4CCCN4C3=O)CC2)cc1 (centres undefined) | 2%[70.6 µM] | i | 0%[172 µM] | -3%[138 µM] | i
Cc1cn2nc(C(=O)NCCc3ccccc3)cc2c(N2CCSCC2)n1 | 6% | i | ? | ? | -8%
O=C(c1ccc(Cl)cc1)N1CCC2(C1)C(=O)N(CCc1ccccc1)c1ccccc12 (centres undefined) | . | . | ? | ? | 1%
COC(=O)[C@@H]1Cc2ncn(C)c2CN1S(=O)(=O)c1ccc(Cl)cc1 | -2%[70.6 µM] | i | -3%[172 µM] | ? | 1%[88.5 µM]
CCCNc1cc(N2CCC(CCC(=O)N3CCN(c4ccc(F)cc4)CC3)CC2)ncn1 | 11µM* | ? | ? | 20µM* | i
CC1(C)CCC2=C(O1)c1ccccc1C(=O)C2=O | . | . | . | . | 3.4µM*!
Cc1nn2c(c1-c1ccccc1C(C)C)N(C(=O)c1ccnn1C)CCC2 | -7%[70.6 µM] | i | ? | ? | -17%[88.5 µM]
C[C@H]1CCCN1C(=O)c1nnc(COc2cccc(Cl)c2)n1-c1ccccc1 | -3%[70.6 µM] | i | ? | ? | i
CN(C)[S+](=O)([O-])c1ccc2c(c1)OCCN(Cc1ccc(F)cc1)C2 | -20%[70.6 µM] | i | ? | ? | 4%[88.5 µM]
COc1cccc(CN2CCc3c(cc(C(=O)Nc4ccc(F)cc4C)n3C)C2)c1 | -4% | 25µM* | ? | ? | i
COc1ccnc(-c2nnc3ccc(N(C)Cc4ccccc4)nn23)c1 | -10%[70.6 µM] | i | 56µM* | ? | -22%[88.5 µM]
O=C(Nc1cccc(F)c1)c1cnc2c(c1)N(C(=O)CCc1ccccc1)CCC2 | -17%[70.6 µM] | i | ? | -20%[138 µM] | -14%[88.5 µM]
